{"source": "PubChem BioAssay AID686978", "about": "(National Center for Advancing Translational Sciences (NCATS), 2013)", "note": "Hit rate of the full screen: of about 420,000 compounds, about 64,000 (15%) were called active. About 27% were inconclusive and are not listed. A selection follows. A number with no mark means an inactive call. The call rests on the fitted dose curve; in most records, active means well fitted inhibition curve with a large enough effect; inconclusive means small, poorly fitted or top-dose-only effect; inactive means flat fitted curve, though single readings scatter. On the % scale 0 is the no-effect control and ±100 the full control effect; potency means the concentration at half of the fitted maximal effect.", "data": [{"test": "qHTS for Inhibitors of human tyrosyl-DNA phosphodiesterase 1 (TDP1): qHTS in cells in absence of CPT; further: nearly all actives have a fitted effect of over 55% in size", "conditions": "DT40 Tdp1-/- hTDP1 cells, no CPT, ATP luminescence, 48 h; activity change, negative = growth inhibition: at 46.2 µM (top of the series)", "outline": "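No-CPT arm: Tdp1-/-;hTDP1 DT40 cells (400/well) plus compounds, incubated ≥48 hr at 37 °C. Readout CellTiter-Glo luminescence.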", "units": {"activity change, negative = growth inhibition": "%"}, "values": [{"smiles": "O=C(CSc1nncs1)NC1CCCc2ccccc21", "note": "(centres undefined)", "activity change, negative = growth inhibition": 12.5}, {"smiles": "COc1ccc(C(=O)NC(=S)Nc2ccc(N3CCCC3)cc2)cc1OC", "Potency": "8.2 µM (active)"}, {"smiles": "CCn1c(SCC(=O)NCC2CCCO2)nc2ccccc21", "note": "(centres undefined)", "activity change, negative = growth inhibition": 1.62}, {"smiles": "Cc1ccc(NC(=O)c2ccc(Oc3ncccn3)cc2)cc1", "activity change, negative = growth inhibition": -14}, {"smiles": "CCN(CC(=O)Nc1ccc(NC(C)=O)cc1)C(=O)C1CC(=O)N(Cc2ccc(C)cc2)C1", "note": "(centres undefined)", "activity change, negative = growth inhibition": -11.4}, {"smiles": "CC1=NCCN1S(=O)(=O)c1ccc(Br)c(C)c1", "activity change, negative = growth inhibition": -20.7}, {"smiles": "COc1cccc(CNCCSc2nnnn2C)c1OCc1ccccc1Cl", "Potency": "20.6 µM (active)"}, {"smiles": "C=CCO/N=C/C1=C(O)C(C(=O)OC)C(C)(C)CC1=O", "note": "(centres undefined)", "activity change, negative = growth inhibition": 10.2}, {"smiles": "CCCN(Cc1cc2cccc(C)c2[nH]c1=O)S(C)(=O)=O", "activity change, negative = growth inhibition": 9.52}, {"smiles": "COc1ccc(/C=C2/S/C(=N/N=C3\\CC4CCC3(C)C4(C)C)NC2=O)cc1", "note": "(centres undefined)", "activity change, negative = growth inhibition": 2.35}, {"smiles": "CCOC(=O)C1CCCN(C(=O)Cn2ncc3c(=O)oc4ccc(C)cc4c32)C1", "note": "(centres undefined)", "activity change, negative = growth inhibition": 1.04}, {"smiles": "O=C(O)c1ccc(N/N=C/c2ccc3ncccc3c2)cc1", "activity change, negative = growth inhibition": -3.17}, {"smiles": "CCn1c(CSc2nncn2-c2ccc(OC)cc2)nc2cc(S(=O)(=O)N(C)C)ccc21", "activity change, negative = growth inhibition": -12.7}, {"smiles": "COc1ccc(NC(=O)Cn2c(=O)n(Cc3ccco3)c(=O)c3ccccc32)cc1", "activity change, negative = growth inhibition": -3.08}, {"smiles": "Cc1cccc(OCCNC(=O)CSc2ccc(C(F)(F)F)cc2[N+](=O)[O-])c1", "Potency": "16.4 µM (active)"}, {"smiles": "CCCCNC(=O)c1ccc(-n2c(=S)[nH]c3ccccc3c2=O)cc1", "activity change, negative = growth inhibition": -6.01}, {"smiles": "CCCSc1nc2sc3c(c2c(=O)n1-c1ccc(OC)cc1)CCN(C)C3", "Potency": "14.6 µM (active)"}, {"smiles": "CC1=CC=CN2C1=NC(=O)CC2(C)C(=O)N(CC(=O)NC1CCCC1)c1ccccc1C", "note": "(centres undefined)", "activity change, negative = growth inhibition": 23.1}, {"smiles": "COC1=CCC2([N+](=O)[O-])CN(CC(=O)O)CC1([N+](=O)[O-])C2", "note": "(centres undefined)", "activity change, negative = growth inhibition": -1.54}, {"smiles": "COc1cc2c(cc1OC)C(=O)NCC(C)(C)O2", "activity change, negative = growth inhibition": -7.76}, {"smiles": "CC(CC(=O)N1CCN(c2ccccc2)CC1)S(=O)(=O)c1ccc2c(c1)NC(=O)CS2", "note": "(centres undefined)", "Potency": "20.6 µM (active)"}, {"smiles": "CC(C)NC(=O)/C(C#N)=C\\c1ccc(N(C)C)c(Br)c1", "activity change, negative = growth inhibition": -16.7}, {"smiles": "COc1ccc(C2CC(=O)n3c(nc4ccccc43)S2)cc1OC", "note": "(centres undefined)", "activity change, negative = growth inhibition": -19.5}, {"smiles": "CCOc1ccc(NC(=O)C(=O)NCCc2csc3nc(-c4ccccc4F)nn23)cc1", "activity change, negative = growth inhibition": -8.41}, {"smiles": "O=C(Nc1ccc(C(=O)O)cc1)/C(=C/c1ccc([N+](=O)[O-])cc1)NC(=O)c1ccccc1", "activity change, negative = growth inhibition": -11.3}, {"smiles": "Cc1ccc(-c2ccnc(-n3ncc(C(=O)N(C)Cc4cccc5ncccc45)c3C3CC3)n2)o1", "activity change, negative = growth inhibition": -13.8}, {"smiles": "COC(=O)C1=C(C)N=C2SC(C)C(=O)N2C1/C=C/c1ccccc1", "note": "(centres undefined)", "activity change, negative = growth inhibition": -13.3}, {"smiles": "O=C1c2cccc(OCC(=O)N3N=C(c4cccs4)CC3c3ccc(F)cc3)c2CCN1Cc1ccccc1", "note": "(centres undefined)", "Potency": "9.2 µM (active)"}, {"smiles": "Cc1noc(C)c1NC(=O)Nc1cccc2c1O[C@H](CN(C)S(=O)(=O)c1c(C)noc1C)[C@@H](C)CN([C@H](C)CO)C2=O", "activity change, negative = growth inhibition": 7.28}, {"smiles": "CCCN(CCC)CCCNC(=O)CNC(=O)c1nn(-c2ccc(OC)cc2)c(=O)c2ccccc12", "activity change, negative = growth inhibition": -16.3}, {"smiles": "Cc1ccc(C(=O)NCCSc2c(C)[nH]c3ccccc23)cc1C", "Potency": "25.9 µM (active)"}, {"smiles": "O=C(COC(=O)Cc1ccccc1F)NCCc1ccccc1", "activity change, negative = growth inhibition": 4.69}, {"smiles": "CCOC(=O)N1CCN(S(=O)(=O)N2CCCC(C(=O)NCCCN3CCC(C)CC3)C2)CC1", "note": "(centres undefined)", "activity change, negative = growth inhibition": 21.8}, {"smiles": "Cc1cc(N=Nc2ccc3ccccc3c2)ccc1O", "Potency": "inactive"}, {"smiles": "N#Cc1cccc(-c2ccc3ncnc(NCc4cccs4)c3c2)c1", "Potency": "23.1 µM (active)"}, {"smiles": "O=C(NCc1ccccc1)C1c2ccccc2OCC(=O)N1C1CC1", "note": "(centres undefined)", "activity change, negative = growth inhibition": -11.1}, {"smiles": "Cc1ccc(CNC(=O)CC(NC(=O)c2ccccc2)c2ccccc2)cc1", "note": "(centres undefined)", "activity change, negative = growth inhibition": 11.7}, {"smiles": "O=C(COC(=O)c1cccnc1Cl)NC(=O)NC1CCCCC1", "activity change, negative = growth inhibition": -9.72}, {"smiles": "Cc1ccc(S(=O)(=O)N2CCC(C(=O)OCC(=O)N3CC(=O)Nc4ccccc43)CC2)cc1", "activity change, negative = growth inhibition": -1.96}, {"smiles": "COc1ccc(C(C)=O)cc1CSc1nc2nc(C)cc(C)n2n1", "activity change, negative = growth inhibition": -4.09}, {"smiles": "O=c1c(-c2cccc(Cl)c2)c[nH]n1-c1ccccc1", "Potency": "16.4 µM (active)"}, {"smiles": "O=C(CCNC(=O)c1ccccc1Cl)NCc1ccco1", "activity change, negative = growth inhibition": 11.9}, {"smiles": "Cc1ccc(C(=O)NC(C)c2ccccc2)cc1Br", "note": "(centres undefined)", "activity change, negative = growth inhibition": -22.9}, {"smiles": "COc1ccccc1C(=O)NC(CCSC)C(=O)N1CCN(C/C=C/c2ccccc2)CC1", "note": "(centres undefined)", "Potency": "20.6 µM (active)"}, {"smiles": "CCOC(=O)Cc1ncccc1C(=O)Nc1ccc(OC(F)(F)F)cc1", "Potency": "14.6 µM (active)"}, {"smiles": "CC(C)NC(=O)N1CCCC2(CCN(C(=O)c3cccn3C)CC2)C1", "activity change, negative = growth inhibition": 1.59}, {"smiles": "Cc1cc(C)nc(Nc2n[nH]c(-c3ccccc3N)n2)n1", "activity change, negative = growth inhibition": -26.2}, {"smiles": "COc1ccc(C(=O)NCCn2nc(C)cc2C)cc1OC1CCN(C(C)=O)CC1", "activity change, negative = growth inhibition": -18.1}, {"smiles": "CSc1sc(C(=O)NC(=O)NCc2cccnc2)c(C)c1-c1ccon1", "activity change, negative = growth inhibition": -28.8}, {"smiles": "CCCn1nc2cc(C(=O)NCc3ccccc3)ccc2c1OCC", "activity change, negative = growth inhibition": 7.81}, {"smiles": "O=C(O)C1CCCN1S(=O)(=O)c1ccc2c(c1)CCC2", "note": "(centres undefined)", "activity change, negative = growth inhibition": -7.3}, {"smiles": "CN[C@@H]1[C@@H](O)[C@@H](O[C@@H]2[C@H](O)[C@H](O[C@H]3OC(CN)=CC[C@H]3N)[C@@H](N)C[C@H]2N)OCC1(C)O", "note": "(some centres undefined)", "activity change, negative = growth inhibition": -2.47}, {"smiles": "CCCS(=O)(=O)NC(=O)C1(C)CCCN(C(=O)c2cccs2)C1", "note": "(centres undefined)", "activity change, negative = growth inhibition": 1.68}, {"smiles": "Cc1cc(C)cc(NS(=O)(=O)c2ccc(-c3cc(C)no3)s2)c1", "Potency": "2.59 µM (active)"}]}]}
